These results are taken from PubChem BioAssay (NCATS).

Results filed as inconclusive are left out. Values without a mark were called inactive. Active and inactive are the calls of the source. Calls follow the shape of the dose curve; as a rule, active = well fitted curve in the direction sought with a large enough effect; inconclusive = small, poorly fitted or top-dose-only effect, or another doubt; inactive = no such curve, though single readings can be large; an effect the other way counts as inactive or inconclusive.

Test [1] relates to MCC-26. Kind of test: qHTS assay to identify novel small-molecules to repurpose for Merkel cell carcinoma treatment (AID 1296009). Also: nearly all actives have a fitted effect of over 60% in size. The conditions noted are these: MCC and control cell lines, CellTiter-Glo viability, 72 h; series mostly up to 46 µM. The method, boiled down:
(§1)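 CellTiter-Glo luminescence after 72 hr compound exposure at 37 degree celsius gave cell viability. Libraries NPC and MIPE were run as 8- and 11-point dose responses; RLUs normalized to DMSO (negative) and no-cell (cytotoxicity) controls.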
A general note: In qHTS, concentration-response curves come from the screen itself.

Test [2] has as its system MKL-2. The description is as above. Particulars: MCC and control cell lines, CellTiter-Glo viability, 72 h; series mostly up to 46 µM. The method, boiled down: as §1
On the technique in general: ATP-based viability assays read luminescence as a measure of living cells.

Test [3] relates to C33A. Kind of test: Primary qHTS to identify gynecologic anti-cancer compounds using libraries of approved drugs and bioactive compounds (AID 1345084). Also: nearly all actives have a fitted effect of over 55% in size. Particulars: Gynecologic cancer cell panel viability, ATPlite luminescence, 48 h; series mostly up to 57.5 µM. A digest of the protocol:
(§2)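 Cells, 1,000 per well, plated 16 h, then exposed 48 h at 37 C to compounds. Viability by ATPlite luminescence after 15 min at room temperature.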

In test [4] the test system is CAOV3. Described as above. The conditions noted are these: Gynecologic cancer cell panel viability, ATPlite luminescence, 48 h; series mostly up to 57.5 µM. A digest of the protocol:
as §2

Test [5] deals with MCC-13. Kind of test: qHTS assay to identify novel small-molecules to repurpose for Merkel cell carcinoma treatment (AID 1296009). Also: nearly all actives have a fitted effect of over 60% in size. The conditions noted are these: MCC and control cell lines, CellTiter-Glo viability, 72 h; series mostly up to 46 µM. The method, boiled down:
as §1

Test [6] relates to MKL-1. Described as above. Particulars: MCC and control cell lines, CellTiter-Glo viability, 72 h; series mostly up to 46 µM. A digest of the protocol: as §1
Test [7] has as its system UISO. The description is as above. The conditions noted are these: MCC and control cell lines, CellTiter-Glo viability, 72 h; series mostly up to 46 µM. The method, boiled down:
as §1

In test [8] the test system is WaGa. Described as above. Particulars: MCC and control cell lines, CellTiter-Glo viability, 72 h; series mostly up to 46 µM. The method, boiled down:
as §1

In test [9] the test system is NIH3T3. The description is as above. The conditions noted are these: MCC and control cell lines, CellTiter-Glo viability, 72 h; at 44.8 µM (top of the series) unless noted. The method, boiled down: as §1
% is scaled to controls: 0 for no effect and ±100 for the full control effect; potency is read from the fitted curve at half-maximal effect.

As to `Cc1nc(N)nc(N)c1-c1ccc(Cl)c(Cl)c1`, the Potency entry in [1], in test [2] and in test [4] was “inactive” in each case. In addition, the Potency in test [3] is 0.447 µM (active).
As to `C[C@@H]1C[C@H]2[C@@H]3CCC4=CC(=O)C=C[C@]4(C)[C@@]3(F)[C@@H](O)C[C@]2(C)[C@@]1(O)C(=O)COC(=O)c1ccncc1`, the Potency entry in test [5], in [6], in test [2], in [7], in test [8] and in test [3] was “inactive” each time. Besides, the Potency entry in test [4] was “inactive”.
`O=C(O)[C@@H](O)[C@H](O)[C@H](O)[C@@H](O)C(=O)O`: the Potency result in [5], in [6], in [2], in test [7], in test [8] and in [3] was “inactive” in each case. Besides, the Potency entry in [4] was “inactive”.
With `CO[C@@H]1[C@@H](O[C@@H]2O[C@H](C)[C@@H](O[C@H]3C[C@@](C)(O)[C@@H](O)[C@H](C)O3)[C@H](N(C)C)[C@H]2O)[C@@H](CC=O)C[C@@H](C)[C@@H](O[C@@H]2CC[C@H](N(C)C)[C@@H](C)O2)/C=C/C=C/C[C@@H](C)OC(=O)C[C@H]1OC(C)=O`, the Potency entry in test [5], in test [6], in [2], in test [7], in test [3] and in test [4] was “inactive” in each case.
Take `Nc1ccc2c(c1)CN1C(=O)c3ccccc3C1=N2`: the Potency result in test [1], in test [2] and in test [7] was “inactive” throughout.
For `O=c1[nH]sc2cc(Cl)ccc12`, the Potency in [5] is 6.68 µM (active). In addition, the Potency result in [6], in test [2] and in test [8] was “inactive” throughout.
As for `CCOC(=O)[C@H](CCc1ccccc1)N[C@@H](C)C(=O)N(CC(=O)O)C1Cc2ccccc2C1`, the Potency entry in test [5], in [6], in test [2], in test [7], in test [8] and in test [3] was “inactive” each time. Besides, the Potency result in [4] is “inactive”.
With `Clc1ccc2c(c1)N=C(N1CCNCC1)c1ccccc1N2`, the Potency entry in test [3] and in [4] was “inactive” in each case.
As to `N#C/C(=C1/SC[C@@H](c2ccc(Cl)cc2Cl)S1)n1ccnc1`, the Potency result in test [1], in test [3] and in test [4] was “inactive” throughout.
In the case of `O=C1NC2CCCCN2C12CCN(CCCN1c3ccccc3CCc3ccc(Cl)cc31)CC2` (centres undefined), the Potency in test [2] is 21.1 µM (active). The Potency result in test [3] was “inactive”.
Take `O=[N+]([O-])c1ccc(-c2nc(-c3ccc(F)cc3)c(-c3ccncc3)[nH]2)cc1`: the Potency result in test [3] and in [4] was “inactive” each time.
Consider `O=C(Nc1ccc(Cl)cc1)Nc1ccc(Cl)c(Cl)c1`, for which the Potency in test [6] is 18.8 µM (active); in test [2] it was 5.96 µM (active); in test [7] it was 10.6 µM (active); in test [8], 21.1 µM (active).
As to `O=C1[C@@H]2[C@H]3CC[C@H](C3)[C@@H]2C(=O)N1CCCCN1CCN(c2ncccn2)CC1`, the Potency result in [3] and in [4] was “inactive” throughout.
For the molecule `CC(NN)c1ccccc1` (centres undefined), the Potency result in test [3] and in [4] was “inactive” each time.
Consider `C[C@@H](O[C@H]1OCCN(Cc2n[nH]c(=O)[nH]2)[C@H]1c1ccc(F)cc1)c1cc(C(F)(F)F)cc(C(F)(F)F)c1`, for which the Potency entry in test [3] and in [4] was “inactive” in each case.
Consider `CN1CC[C@H](c2c(O)cc(O)c3c(=O)cc(-c4ccccc4Cl)oc23)[C@H](O)C1`, for which the Potency is 0.473 µM (active) in test [7] and 1.26 µM (active) in test [3].
Regarding `Nc1cc(C(F)(F)F)ccc1S`, the Potency in test [2] is 11.9 µM (active); in test [7] it was 13.3 µM (active). Also, in test [9], the molecule was called inactive. Besides, the Potency result in test [3] and in [4] was “inactive” in each case.
As to `NC(=O)C1(N2CCCCC2)CCN(CCCN2c3ccccc3CCc3ccc(Cl)cc32)CC1`, the Potency in test [3] is 25.1 µM (active).
With `CC(NCCC(c1ccccc1)c1ccccc1)c1ccccc1` (centres undefined), the Potency in test [2] is 11.9 µM (active).
On to `CC(C)N(CCC(=O)c1ccc2ccccc2c1)Cc1ccccc1`, for which the Potency result in test [3] and in [4] was “inactive” each time.
For the molecule `CC(COc1ccccc1)NN` (centres undefined), the Potency result in [3] and in test [4] was “inactive” in each case.
In the case of `Cc1nn(-c2ccccc2)c(C)c1/C=N/N1CCN(Cc2ccccc2)CC1`, the Potency entry in test [3] and in test [4] was “inactive” in each case.
As for `CO/N=C(/C(=O)N[C@@H]1C(=O)N2C(C(=O)[O-])=C(C[n+]3ccn4ncccc43)CS[C@H]12)c1nsc(N)n1`, the Potency entry in [3] and in test [4] was “inactive” in each case.
With `CC1CN(c2cc3c(cc2F)c(=O)c(C(=O)O)cn3-c2ccc(F)cc2F)CCN1` (centres undefined), the Potency entry in test [3] and in [4] was “inactive” each time.
`Brc1ccc([C@H]2CN3CCSC3=N2)cc1`: in [9], the molecule was called inactive. For the same molecule, the Potency entry in test [3] and in test [4] was “inactive” each time.
`O=C1CC[C@H](C(=O)N2CCCCC2)N1`: the Potency entry in test [3] and in test [4] was “inactive” each time.
For `COC(=O)C1=CO[C@@H](O)[C@@H]2C(CO)=CC[C@H]12`, the Potency entry in [3] was “inactive”.
Turning to `COc1c(N2C[C@@H]3CCCN[C@@H]3C2)c(F)cc2c(=O)c(C(=O)O)cn(C3CC3)c12`, the Potency result in test [3] and in [4] was “inactive” in each case.
On to `CC(C)(C)c1ccc(O)c(O)c1`, for which the Potency was 6.86 µM (active) in test [6], 6.11 µM (active) in [2], 15.4 µM (active) in test [7] and 10.9 µM (active) in [8].
As for `O=C(c1ccccc1)c1ccccc1`, the Potency entry in test [3] was “inactive”.
For the molecule `CN(C)c1cc2c(Nc3ccc4c(cnn4Cc4ccccc4)c3)ncnc2cn1`, the Potency entry in test [3] and in test [4] was “inactive” each time.
Regarding `COc1ccc([C@@H]2Sc3ccccc3NC(=O)[C@@H]2O)cc1`, the Potency result in test [1], in [2], in [3] and in [4] was “inactive” each time.
As for `COc1ccc(-n2nc(CCC(=O)N(C)O)cc2-c2ccc(Cl)cc2)cc1`, the Potency entry in test [1], in test [3] and in [4] was “inactive” in each case. Also, the Potency in [2] is 21.1 µM (active).
For the molecule `N[C@@H](Cn1ccc(=O)c(O)c1)C(=O)O`, the activity change, negative = cytotoxicity in test [3] was 19.3% [at 6.55 µM]; in [4], 11.6% [at 6.55 µM].
For the molecule `O=C(Nc1ccc(Cl)cc1)Nc1ccc(Cl)c(C(F)(F)F)c1`, the Potency is 21.1 µM (active) in test [6]; 7.5 µM (active) in [2]; 10.6 µM (active) in test [7]; 26.6 µM (active) in [8]; 17.8 µM (active) in [3].
Take `Cc1cc(OCCOCC[N+](C)(C)Cc2ccccc2)ccc1C(C)(C)CC(C)(C)C`: the Potency in test [7] is 4.22 µM (active).
On to `O=C1NC(=O)/C(=C/c2ccc3c(c2)OC(F)(F)O3)S1`, for which the Potency entry in [3] and in test [4] was “inactive” each time.
For `CC[N+]1(CC)CCC(=C(c2ccccc2)c2ccccc2)C1C` (centres undefined), the Potency result in test [3] and in [4] was “inactive” throughout.
For the molecule `CCN(CC)CCOc1ccc(/C(=C(\Cl)c2ccccc2)c2ccccc2)cc1`, the Potency in test [6] is 23.7 µM (active); in test [8], 26.6 µM (active).
On to `Nc1ccc(O)cc1`, for which the Potency result in [3] and in test [4] was “inactive” in each case.
Consider `CC(=O)Oc1ccc(C2(c3ccc(OC(C)=O)cc3)Oc3ccccc3NC2=O)cc1`, for which the Potency entry in test [6], in [2] and in test [3] was “inactive” throughout.
As to `O=C1NC(c2cccc([N+](=O)[O-])c2)=CCN1c1ccccc1O`, the Potency result in [3] and in test [4] was “inactive” each time.
As to `CCCCCC(=O)O[C@]1(C(C)=O)CC[C@H]2[C@@H]3CCC4=CC(=O)CC[C@]4(C)[C@H]3CC[C@@]21C`, the Potency result in test [1], in [2] and in test [4] was “inactive” throughout.
Regarding `CCC1=C[C@@H]2CN(C1)Cc1c([nH]c3ccccc13)[C@@](C(=O)OC)(c1cc3c(cc1OC)N(C)[C@H]1[C@@](O)(C(=O)OC)[C@H](OC(C)=O)[C@]4(CC)C=CCN5CC[C@]31[C@@H]54)C2`, the Potency in test [2] is 0.0188 µM (active); in [7], 0.0119 µM (active); in test [4], 10 µM (active).
Regarding `CCCCCCCCCCCC[N+](C)(C)Cc1ccccc1`, the Potency in [6] is 1.06 µM (active); in test [2], 0.0944 µM (active); in [7], 1.19 µM (active); in [8], 1.88 µM (active); in test [3], 2.51 µM (active); in test [4], 5.62 µM (active).
Take `CCCCCCCCCCCCCCCCCCNC(=O)OC1CCN(C(=O)OC[C@H](COC(=O)N(Cc2cccc[n+]2CC)C(=O)c2ccccc2OC)OC)CC1`: the Potency in [6] is 11.9 µM (active); in test [2], 2.66 µM (active); in test [7], 6.68 µM (active); in test [4], 15.8 µM (active).
Take `CN1CCCN(C(c2ccccc2)c2ccc(Cl)cc2)CC1` (centres undefined): the Potency result in test [1], in test [3] and in test [4] was “inactive” each time.
